Experimental data reported in the supplement of paper PMC10127200.
Where a name gives a salt, the structure may show the parent alone.

Experiments:
Test in all cases: Euclidean distance of Cell Painting phenotypic profile (signed KS, 77 features) to DMSO centroid (dimensionless distance); 5 or 10 uM (library dependent); higher = stronger phenotypic change vs DMSO (phenoactivity)
Conditions in all cases: 48 h
786-O = tested on: 786-O
How it was run: (§1)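 Stained cells were imaged confocally at 20X with 9 fields per well, after 48 h of exposure to library compounds at 10 or 5 uM (set by library; 0.1% DMSO final). The cells were five cancer lines and a healthy fibroblast line. From the images, Harmony extracted 77 features, each expressed as a signed Kolmogorov-Smirnov statistic relative to same-plate vehicle wells. Phenoactivity is measured as Euclidean distance to the median vehicle profile, using plate-position-corrected, correlation-weighted profiles averaged across replicates at the top dose.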

A549 = tested on: A549
How it was run: as §1

DU145 = tested on: DU145
How it was run: as §1

FB = tested on: FB
How it was run: as §1

HEPG2 = tested on: HEPG2
How it was run: as §1

OVCAR4 = tested on: OVCAR4
How it was run: as §1

Structure (SMILES)	Euclidean distance (786-O)	Euclidean distance (A549)	Euclidean distance (DU145)	Euclidean distance (FB)	Euclidean distance (HEPG2)	Euclidean distance (OVCAR4)
COC(=O)Nc1nc2cc(Sc3ccccc3)ccc2[nH]1 [Fenbendazole]	2.61	2.78	3.05	2.21	2.12	2.83
Cc1nc(C(=O)NCC(=O)O)c(O)c2ccc(Oc3ccccc3)cc12	1.71	1.55	1.53	2.88	1.32	1.92
C[C@@]12C[C@@]3(O)O[C@@H](O1)[C@]1(COC(=O)c4ccccc4)[C@H]3C[C@@]12O[C@@H]1O[C@H](CO)[C@@H](O)[C@H](O)[C@H]1O [Paeoniflorin]	1.19	0.375	0.983	0.985	0.474	1.17
N=C(N)c1ccc(N=NNc2ccc(C(=N)N)cc2)cc1 [Diminazene Aceturate]	1.25	1.11	1.1	0.72	2.06	0.868
FC(F)(F)c1ccc(/C=C/c2nc(COc3ccc(CCCCn4ccnn4)cc3)co2)cc1 [Mubritinib (TAK 165)]	0.614	1.76	1.4	1.61	1.89	1.42
O=C(NC1CCN(CCCCC2(C(=O)NCC(F)(F)F)c3ccccc3-c3ccccc32)CC1)c1ccccc1-c1ccc(C(F)(F)F)cc1 [Lomitapide Mesylate]	5.45	4.4	6.1	5.88	5.29	5.65
Nc1ncccc1-c1nc2ccc(-c3ccccc3)nc2n1-c1ccc(C2(N)CCC2)cc1 [Miransertib (ARQ 092) HCl]	4.75	4.1	2.87	4.17	4.52	3.46
CC(C)(CO)[C@@H](O)C(=O)NCCC(=O)O [D-Pantothenate Sodium]	1.18	0.904	1.05	1.15	0.523	1.33
CCOC(=O)c1ccc(C#Cc2ccc3c(c2)C(C)(C)CCS3)nc1 [Tazarotene]	1.01	1.14	0.728	2.31	0.556	1.27
O=C(O)COc1nn(Cc2ccccc2)c2ccccc12 [Bendazac]	1.07	0.905	1.13	1.39	0.558	1.32
Cc1cc(OCCCS(C)(=O)=O)cc(C)c1-c1cccc(COc2ccc3c(c2)OC[C@H]3CC(=O)O)c1	1.05	1.02	1.26	2.38	1	1.88
Nc1nc(=O)c2nc(CNc3ccc(C(=O)N[C@@H](CCC(=O)O)C(=O)O)cc3)cnc2[nH]1 [Folic acid]	1.19	0.776	0.987	0.817	0.743	1.25
Nc1cc(F)ccc1NC(=O)/C=C/c1cnn(C/C=C/c2ccccc2)c1	1.54	1.02	0.877	2.44	1.27	0.895
CCCCOc1ccc(C(=O)Nc2ccc(F)cc2F)cc1	1.45	1.45	1.14	1.28	0.872	1.5
O=c1[nH]cc(F)c(=O)[nH]1 [Fluorouracil (5-Fluoracil. 5-FU)]	1.5	3.01	1.12	2.37	2.13	2.12
COc1cc(Nc2c(C#N)cnc3cc(OCCCN4CCN(C)CC4)c(OC)cc23)c(Cl)cc1Cl [Bosutinib (SKI-606)]	3.85	3.56	2.93	3.66	3.22	4.14
Nc1ccc(C(=O)Nc2cccc(-c3nc(N4CCOCC4)c4oc5ncccc5c4n3)c2)cn1	4.09	5.02	4.16	1.63	3.45	2.25
Cc1ncc([N+](=O)[O-])n1CC(O)CCl (stereo not given) [Ornidazole]	1.17	0.686	0.775	1.03	0.557	0.676
N[C@@H]1CONC1=O [D-Cycloserine]	1.67	1.18	1.43	0.939	0.865	0.96
COc1cc(C(=O)NCc2ccc(OCCN(C)C)cc2)cc(OC)c1OC [Tribenzagan Hydrochloride]	1.18	1.99	1.05	1.12	1.07	1.09
CC1=C(/C=C/C(C)=C/C=C/C(C)=C\C(=O)O)C(C)(C)CCC1 [Isotretinoin]	1.68	1.11	1.24	1.94	1.63	1.46
O=C(c1ccc(OCCCc2c[nH]cn2)cc1)C1CC1 [Ciproxifan]	1.15	1.15	1.03	0.829	0.908	1.15
CNC(=O)CN1CCC(Oc2cc3c(Nc4cccc(Cl)c4F)ncnc3cc2OC)CC1 [Sapitinib (AZD8931)]	1.67	3.03	2.21	2.79	1.18	3.03

Structure (SMILES)	Euclidean distance (786-O)	Euclidean distance (A549)	Euclidean distance (DU145)	Euclidean distance (FB)	Euclidean distance (HEPG2)	Euclidean distance (OVCAR4)
CCN1CCC[C@H]1CNC(=O)c1cc(S(N)(=O)=O)ccc1OC [Levosulpiride]	1.03	0.793	1.14	0.991	1.73	1.77
CC1(N)CCN(c2cccnc2NC(=O)c2nc(-c3ncccc3C(F)(F)F)cnc2N)CC1	2.98	2.64	3.38	2.85	3.49	2.63
CCC(CC)CC1(C(=O)Nc2ccccc2SC(=O)C(C)C)CCCCC1	1.26	1.07	0.832	1	0.428	0.986
CN[C@H]1CC[C@@H](c2ccc(Cl)c(Cl)c2)c2ccccc21 [Sertraline HCl]	2.46	2.13	1.74	2.83	4.1	2.02
O=C(O)CCc1ccc(NCc2cccc(Oc3ccccc3)c2)cc1	1.31	1.43	1.69	1.47	1.25	1.53
CCOC(=O)[C@H]1O[C@@H]1C(=O)N[C@@H](CC(C)C)C(=O)NCCC(C)C [Aloxistatin]	0.731	2.18	1.26	1.17	0.539	0.987
CN(C)C(=O)COC(=O)Cc1ccc(OC(=O)c2ccc(NC(=N)N)cc2)cc1 [Camostat Mesilate]	1.16	0.62	1.08	0.645	0.823	1.71
COCC(=O)Nc1c(I)c(C(=O)NCC(O)CO)c(I)c(C(=O)N(C)CC(O)CO)c1I (stereo not given) [Iopromide]	1.53	0.999	0.749	1.04	0.445	1.07
COc1c2occc2c(OC)c2c(=O)cc(C)oc12 [Khellin]	1.37	0.619	0.84	0.769	1.17	0.887
CC(C)(C)c1nc(-c2cccc(NS(=O)(=O)c3c(F)cccc3F)c2F)c(-c2ccnc(N)n2)s1	1.53	1.16	1.31	3.02	1.45	1.03
Cc1cn(-c2cc(NC(=O)c3ccc(C)c(Nc4nccc(-c5cccnc5)n4)c3)cc(C(F)(F)F)c2)cn1 [Nilotinib hydrochloride]	2.28	4.11	3.01	1.85	3.37	3.14
Cc1ccc(O)c([C@H](CCN(C(C)C)C(C)C)c2ccccc2)c1 [Tolterodine tartrate]	1.87	0.728	0.897	1.13	1.19	1.58
O=C(Nc1ccccc1)Nc1ccc(-c2ccc(C(=O)[C@@H]3CCC[C@H]3C(=O)O)cc2)cc1	0.735	0.898	0.804	1.29	1.92	0.814
Cn1cnc2c(F)c(Nc3ccc(Br)cc3F)c(C(=O)NOCCO)cc21	2.04	2.89	2.61	3.82	1.63	1.91
C[C@H]1[C@H](OC(=O)CCC(=O)O)O[C@@H]2O[C@@]3(C)CC[C@H]4[C@H](C)CC[C@@H]1[C@@]24OO3 [Artesunate]	1.44	2.06	1.01	1.66	1.03	1.88
CC(C)/N=c1\cc2n(-c3ccc(Cl)cc3)c3ccccc3nc-2cc1Nc1ccc(Cl)cc1 [Clofazimine]	1.02	1.1	0.808	1.7	0.662	1.05
CCCC(=O)Nc1ccc(OCC(O)CNC(C)C)c(C(C)=O)c1 (stereo not given) [Acebutolol HCl]	0.96	0.8	1.23	1.3	0.817	1.34
O=S(=O)(c1cccc2cnccc12)N1CCCNCC1 [Fasudil (HA-1077) HCl]	1.52	0.649	1.94	0.846	1.28	0.851
CC(C)CCN1c2nc(Nc3cc(F)c(O)c(F)c3)ncc2N(C)C(=O)C1C (stereo not given)	1.38	1.84	2.16	1.49	0.771	2.61
C/C(=C\C(=O)OCCCCCCCCC(=O)O)C[C@@H]1OC[C@H](C[C@@H]2O[C@H]2[C@@H](C)[C@H](C)O)[C@@H](O)[C@H]1O [Mupirocin]	1.8	0.693	0.636	0.92	0.693	1.35
COc1nc(N)nc2c1ncn2[C@@H]1O[C@H](CO)[C@@H](O)[C@@H]1O [Nelarabine]	1.28	1.4	0.995	2.02	0.531	1.1
CCOc1ccc(Cc2cc([C@]34OC[C@](CO)(O3)[C@@H](O)[C@H](O)[C@H]4O)ccc2Cl)cc1 [Ertugliflozin]	1.45	0.762	1.22	0.862	0.465	1.23
